Most compounds without a hit are left out; they make up all but 0.45% or so of the library.
S aureus QS inh = inhibitors of bacterial quorum sensing in S. aureus | S. aureus RN6390 RNAIII-GFP reporter, AIP-induced, flow cytometry 3 h | 0.3% of 24,000 active | inhibition, % at 2 µM;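 active means share of bacteria positive for the green fluorescent reporter and its mean brightness both inhibited by 50% or more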;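 further: 0% = AIP-stimulated control and 100% = unstimulated bacteria without AIP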
Proteasome disasm = blocks ATP-dependent breakdown of the yeast 26S proteasome | anti-FLAG beads, GFP-proteasome disassembly, flow cytometry | inhibition of disassembly, % (test concentration not listed) | 0.2% of 24,000 active;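 active means inhibition of disassembly above about 33%, limit read from the data; inconclusive means likely self-fluorescent, control bead median signal at least 40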;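 further: plate controls were ATP control with full disassembly for no effect and ATP-gamma-S intact proteasomes for full effect; higher percent means more bead fluorescence retained so stronger block of disassembly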
* = called active by the depositor; u = inconclusive; x = no result given; ! = a repeat was not active.

SMILES | S aureus QS inh | Proteasome disasm
O=C(NCC(c1cccnc1)N1CCOCC1)c1cccc(Cl)c1 (stereo unspecified) | -2.5 | -3.2
Cc1ccc2nc(NC(=O)C3CCN(S(=O)(=O)c4cccc5nsnc45)CC3)sc2c1 | 2.3 | -0.1
CC1=CC(=C2C(=O)c3ccccc3C2=O)C=C(C)O1 | 1.7 | 34.5
CCc1ccccc1NC(=O)CN1C(=O)C2CCCN2c2ncc(Cl)cc21 (stereo unspecified) | -2.6 | 1.2
CC(C)OP(=O)(c1ccc(N(C)C)cc1)C(O)c1ccccc1F (stereo unspecified) | -2.3 | 1.0
Cc1ccc(S(=O)(=O)Nc2cc(C(=O)NCCN(C)C)ccc2N2CCCCC2)cc1 | -0.5 | 0.0
Cc1ccc(S(=O)(=O)N(CC(=O)NCc2ccco2)Cc2ccccc2F)cc1 | 1.0 | -0.1
COC(=O)c1ccccc1NC(=O)CN1C(=O)C2CCCN2c2ncc(Cl)cc21 (stereo unspecified) | 3.3 | 48.7*
CCN1CCN(C(=O)c2ccc3c(c2)N(Cc2ccc(F)cc2)C(=O)c2ccccc2S3=O)CC1 (stereo unspecified) | -8.0 | -0.2
CCc1oc2ccccc2c1C(=O)c1cc(Br)c(O)c(Br)c1 | 52.4* | -0.1
O=C(CSc1ncnc2sc3c(c12)CCCCC3)NCc1ccco1 | -0.8 | 1.6
COc1ccc(Oc2ccccc2C=O)cc1 | -3.4 | x
N[C@@H](Cc1cc(I)c(Oc2ccc(O)c(I)c2)c(I)c1)C(=O)O | 21.0 | -0.1
COc1ccccc1OCC(=O)Nc1oc(-c2ccccc2)c(-c2ccccc2)c1C#N | 1.0 | x
O=C(NC1CCCCC1)c1nc2c(nnn2Cc2ccccc2Cl)c(=O)[nH]1 | 10.9 | 1.7
Cc1ccc(C2N(c3ccc(F)cc3)C(=O)C3CCCN32)cc1 (stereo unspecified) | -1.0 | 16.1
Cc1ccc(Cl)cc1N1CCN(C(=O)CCS(=O)(=O)c2cccc3nonc23)CC1 | 5.9 | 2.1
COCCOC(=O)C1=C(C)N=C2SCCC(=O)N2C1c1cc(Br)ccc1OC (stereo unspecified) | 1.8 | 0.1
COc1ccccc1CNC(=O)CS(=O)Cc1nc(-c2ccccc2C)oc1C (stereo unspecified) | 0.1 | 165.5*
CC(=O)Oc1cccc(/C=c2\sc3nc(-c4ccco4)nn3c2=O)c1 | -0.8 | 2.3
CCOc1ccc(NC(=O)C2CCCN(S(=O)(=O)c3c(C)n[nH]c3C)C2)cc1 (stereo unspecified) | -3.1 | -1.3
N#Cc1c(NC(=O)COC(=O)C2CC3C=CC2C3)oc(-c2ccccc2)c1-c1ccccc1 (stereo unspecified) | 90.6* | -2.7
Cc1noc(/C=C/c2ccco2)c1S(=O)(=O)N1CCC(C(=O)N2CCc3ccccc3C2)CC1 | -2.1 | 41.6*
CCc1cccc(NC(=O)CN(c2ccc(OC)cc2)S(=O)(=O)c2c(C)n[nH]c2C)c1 | -0.9 | -0.8
Cc1ccc2[nH]c(=O)c(CN(CCN3CCOCC3)C(=O)Nc3ccc(F)cc3)cc2c1 | -1.6 | x
SMILES | S aureus QS inh | Proteasome disasm
CCNC(=O)c1cc2c(=O)n3cccc(C)c3nc2n1C | -3.1 | -0.8
Cc1cc(NC(=O)CC(C)(C)C)nc2c1c(=O)oc1ccccc12 | 72.2*! | 9.4
COc1ccc2c(CC(=O)OCC(=O)Nc3sc4c(c3C#N)CCC(C)C4)coc2c1 (stereo unspecified) | -0.2 | x
O=C(NC1CCCCC1)C(c1cc2c(cc1[N+](=O)[O-])OCO2)N1CCCCC1 (stereo unspecified) | 0.1 | x
COc1ccc(OC)c(Nc2cc(-c3ccccc3)nc(N)n2)c1 | 12.9 | -1.3
Fc1ccc(-c2nnc3ccc(N4CCc5ccccc5C4)nn23)cc1 | 69.1* | 2.1
COc1ccc(C2C3=C(CCCC3=O)Nc3nc4ccccc4n32)c(OC)c1OC (stereo unspecified) | -7.4 | -2.3
Cc1cc(C)c2cc(CN(CCN3CCCC3)C(=O)Nc3ccc(F)cc3)c(=O)[nH]c2c1 | -0.2 | x
O=C1C(Cl)=C(NCC2CCCO2)C(=O)N1CCc1ccccc1 (stereo unspecified) | 0.0 | -0.1
Cc1nc2c(ccc3nc(NC(=O)c4ccc5c(c4)OCCO5)sc32)s1 | 57.1* | -0.4
Cc1ccc(S(=O)(=O)Nc2cc(C(=O)NCCN3CCCC3)ccc2N2CCCCC2)cc1 | 3.0 | 105.2*
c1csc(CCNc2ncnc3sc4c(c23)CCC4)c1 | 66.8* | -1.1
Cc1noc(/C=C/c2ccco2)c1S(=O)(=O)N1CCC(C(=O)NCc2ccco2)CC1 | -1.8 | -0.8
COc1ccc(OC)c(C2N(c3ccc(Cl)cc3)C(=O)C3CCCN32)c1 (stereo unspecified) | 4.8 | 84.6*
O=C1CC(=C2c3ccccc3-c3ccccc32)C(=O)N1CCN1CCN(c2cccc(Cl)c2)CC1 | -0.1 | x
O=C(O)c1cccnc1SCc1ccccc1 | -7.3 | -1.2
Cc1oc(-c2ccc(Cl)cc2)nc1CS(=O)CC(=O)NCCN1CCCC1 (stereo unspecified) | -0.9 | 154.5*
O=C(O)CCc1cc(I)c(Oc2ccc(O)c(I)c2)c(I)c1 | 87.6* | -0.5
Cc1nc2ccc3nc(NC(=O)c4ccc5c(c4)OCCO5)sc3c2s1 | -5.1 | 0.9
O=C(CN1C(=O)C2CCCN2c2ncc(Cl)cc21)NCc1ccc2c(c1)OCO2 (stereo unspecified) | 0.9 | 54.8*
CSc1nc2ccc3nc(NC(=O)c4cccs4)sc3c2s1 | -0.2 | 1.0
CC1CCC(NC(=O)CN2C(=O)C3CCCN3c3ncc(Cl)cc32)CC1 (stereo unspecified) | 1.9 | 16.8
O=C1CC(Cc2ccccc2)C(=O)N1CCCn1ccnc1 (stereo unspecified) | 0.2 | 0.4
CCc1ccc(N(CC(=O)Nc2nc3ccc(C)cc3s2)S(=O)(=O)c2c(C)noc2C)cc1 | 0.2 | x
CCCOc1ccc(/C=c2\sc3nc(-c4ccco4)nn3c2=O)cc1OCC | -4.5 | 124.8*
SMILES | S aureus QS inh | Proteasome disasm
COc1ccc(N2C(=O)C3CCCN3C2c2ccc(Cl)cc2)cc1 (stereo unspecified) | -0.5 | -0.7
O=C(CSc1nnc2c(n1)[nH]c1ccccc12)Nc1ccc2c(c1)OCO2 | -0.3 | x
O=C(NCC(c1cccnc1)N1CCN(c2ccccc2F)CC1)c1cccc(Cl)c1 (stereo unspecified) | 58.9* | -3.1
C=C(C)COc1ccc(-c2nc(N)ncc2-c2ccc(OC)cc2)c(O)c1 | 14.5 | -1.3
O=C(NCc1cccnc1)C(=O)NCC(c1ccco1)N1CCN(c2ccc(F)cc2)CC1 (stereo unspecified) | -0.1 | x
COc1cccc(CNC(=O)C2CCN(c3cnccn3)CC2)c1 | -2.1 | -1.4
COc1ccc(CNC(=O)CS(=O)Cc2nc(-c3ccccc3C)oc2C)cc1 (stereo unspecified) | -0.2 | 5.7
O=c1cc(Nc2ccc3c(c2)OCCO3)[nH]c(=O)n1C1CCCCC1 | -4.6 | 107.9*
COc1c(C)cccc1C(=O)Nc1cc(-c2nn3c(C)nnc3s2)ccc1C | 3.3 | 0.3
CC(C)CCOP(=O)(c1ccc(N(C)C)cc1)C(O)c1ccccc1F (stereo unspecified) | 82.2* | 0.2
Cc1ccc2nc(NC(=O)C3CCCN(S(=O)(=O)c4cccc5nsnc45)C3)sc2c1 (stereo unspecified) | 15.7 | 151.1*

Screens from PubChem BioAssay.
